Screens: PubChem, National Center for Advancing Translational Sciences (NCATS)
Only some compounds are listed: those with a hit (about 11% of all), similar ones and a draw of the others.
HPGD block = blocks human HPGD enzyme activity; P15428; purified HPGD, NADH fluorescence kinetic, PGE2 substrate; Potency, µM, usual class: inhibitors; 4.3% of 150,000 active
Target sequence (P15428 whole entry, looked up): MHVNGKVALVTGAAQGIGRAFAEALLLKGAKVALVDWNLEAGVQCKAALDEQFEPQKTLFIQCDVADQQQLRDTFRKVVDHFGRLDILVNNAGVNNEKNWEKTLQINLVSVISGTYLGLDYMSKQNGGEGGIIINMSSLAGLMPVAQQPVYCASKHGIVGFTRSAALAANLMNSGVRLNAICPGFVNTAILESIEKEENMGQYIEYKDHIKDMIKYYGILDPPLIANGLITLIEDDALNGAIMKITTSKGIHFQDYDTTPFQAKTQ
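NADH formation kinetics: reaction with 30 uM PGE2 and 1 mM NAD+ (final), 20 nM enzyme, Tris-HCl pH 8 with Tween 20, after 15 min compound preincubation at room temperature. Fluorescence change, last versus first of five reads.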
ALDH1A1 inh = blocks purified human ALDH1A1 activity; 7.3% of 220,000 active; AID 1030; P00352; Potency, µM (series often up to 75.3 µM), usual class: inhibitors; Purified ALDH1A1, NADH fluorescence, propionaldehyde substrate
PNC assembly inh = perinucleolar compartment assembly inhibition. PC3M PTB-GFP, PNC prevalence imaging, 16 h; hits give low values. activity change (PNC), negative = inhibition, % at 10 µM. 3.1% of 140,000 active. AID 2417;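 active means readout at or below -70, meaning at least 70% loss of cells showing the perinucleolar compartment, a nuclear body marking cancer cells; inconclusive means readout between -30 and a set limit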
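Read-out is percentage of cells bearing a perinucleolar compartment, from automated 20x imaging of fixed, Hoechst-stained PC3M PTB-GFP cells. Cells were seeded 4 h, then exposed 16 h to compound (23 nl of library stock) in duplicate plates.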
A number is an active result; 0 = inactive; ? = inconclusive; - = no result shown; ! = not active in a repeat; [ ] = remark or other dose. Unless noted, the call rests on the fitted dose curve; in most records, active means well fitted inhibition curve with a large enough effect (not every such curve was filed as active); inconclusive means small, poorly fitted or top-dose-only effect, or another doubt; inactive means no such curve, though single readings can be large or run the other way.

SMILES	HPGD block	ALDH1A1 inh	PNC assembly inh
CCn1c(SCC(=O)N/N=C/c2cc(OC)c(OC)c(OC)c2)nc2ccccc21	0	25.1µM	0
O=S(=O)(c1ccccc1)N1CCC[C@@]2(CCN(c3ncccn3)C2)C1	0	?	-
O[C@H](CCCN1CCN(c2ncc(F)cn2)CC1)c1ccc(F)cc1	0	0	-
COC(=O)c1cccc(NC(=O)c2ccc3c(c2)C(=O)N(CC2CCCO2)C3=O)c1 (configuration not stated)	0	1.4µM	?
Cc1[nH]n(-c2ccc(Br)cc2)c(=O)c1C=Nc1ccc(S(=O)(=O)Nc2nccs2)cc1	14µM	0	0
O=C(NCc1ccccc1)c1cc(-c2ccncc2)nc2ccc(S(=O)(=O)N3CCOCC3)cc12	0	0.79µM	0
Cc1cc2oc(=O)cc(-c3ccccc3)c2c(C)c1-c1ccoc1	0	?	-
Nc1nc(SCC(=O)Nc2ccc([N+](=O)[O-])cc2)n[nH]1	-	0	-
CCOC(=O)c1c(NC(=O)CN2CCCc3ccccc32)sc(C)c1C	0	?	0
Cc1sc2nc(SCC(N)=O)n(-c3ccccc3)c(=O)c2c1C	-	18µM	-
CC(C)C(C(=O)O)N1CCS(=O)(=O)CC1 (configuration not stated)	-	0	-
O=C(C1=C[C@@H]2[C@H]3C(=O)N(c4cccc(Cl)c4)C(=O)[C@H]3[C@@H](C(=O)c3ccc(Cl)cc3)N2C=C1)c1ccccc1	0	?	0
CCc1[nH]c(=O)c(C#N)c2c1CSC(C)(C)C2	?	?	0
Cc1ccc(CNC(=O)CSc2nc3[nH]ncc3c(=O)[nH]2)cc1	0	0	0
COC(=O)N1C2(C=CC1(C)C(=O)NCc1ccc(N(C)C)cc1)CCCCC2 (configuration not stated)	0	25.1µM	-
Cc1c(Cc2ccccc2)c(=O)oc2cc(OC(=O)c3ccccc3)ccc12	0	?	0
N[C@H](C(=O)N[C@@H]1C(=O)N2C(C(=O)O)=C(Cl)CS[C@@H]12)c1ccccc1	0	11µM!	-
CC1CCN(S(=O)(=O)c2cc(C(=O)N3CCN(c4ncccn4)CC3)ccc2Br)CC1	0	0	0
CCn1c(CNc2ccc(F)cc2)nnc1SCC(=O)N1CCCc2ccccc21	0	?	0
O=C(O)P(=O)(O)O	0	0	-
Cn1cnc([N+](=O)[O-])c1Oc1ccc2ccccc2c1	0	?	?
O=[N+]([O-])c1ccccc1N(CC1CO1)S(=O)(=O)c1ccccc1 (configuration not stated)	-	0	-
COc1cccc(C(c2c(NC(=O)c3ccccc3)sc(C)c2C)N2CCN(C)CC2)c1 (configuration not stated)	0	0	?
COc1cccc(CN2CCN(c3ncccn3)CC2)c1	0	?	0
COC(=O)NNC(=O)CCCOc1ccc(Cl)cc1Cl	0	0	0
SMILES	HPGD block	ALDH1A1 inh	PNC assembly inh
Cn1cccc1Cc1nnc(SCC(=O)Nc2ccc(Cl)cc2)n1-c1ccc(F)cc1	0	?	?
Cc1ccccc1N1CCN(C(=S)c2ccc(-c3cccc([N+](=O)[O-])c3)o2)CC1	-	8.9µM	-
O=S(=O)(NCc1ccccc1F)NCc1ccccc1F	-	0	-
COc1ccc(CCNC(=O)C2CCC(=O)N2CCc2ccccc2)cc1OC (configuration not stated)	-	0	-
C=CCn1c(SCCN2CCCC2)nc2c([nH]c3ccccc32)c1=O	-	0	-
CCCN1C(=O)/C(=N\OCC(=O)Nc2ccc(C(C)C)cc2)c2ccccc21	0	0.5µM	0
Cc1nc2ccccc2n1CC(=O)NN	-	0	-
CCCOC(=O)c1ccc(Nc2cc(C)nc3ncnn23)cc1	0	?	0
CCCCCCCCCCCCCCCCCC(=O)OCC(C)O (configuration not stated)	0	0	-
O=C(Nc1nc2c(F)cc(F)cc2s1)C1CC(=O)N(Cc2ccco2)C1 (configuration not stated)	-	14.1µM	-
Cc1ccc(NC2Sc3ccccc3NC2=O)cc1 (configuration not stated)	-	25µM	-
CCCCC/C=C\C/C=C\CCCCCCCC(N)=O	0	0	-
CCOC(=O)CNC(=O)c1ccc(C)cc1	0	0	0
Cc1ccc(/C=C/C(=O)NCc2ccncc2)cc1	-	0	0
CCC(=C(CC)c1ccc(O)cc1)c1ccc(O)cc1	0	0	-
OC(c1cccs1)(c1cccs1)C1C[N+]2(CF)CCC1CC2 (configuration not stated)	0	0	-98
COC(=O)/C(=C/c1ccco1)NC(=O)c1ccc(Br)o1	-	20µM	-
CC(C)N(C(=O)Cn1cc(SCC(N)=O)c2ccccc21)C(C)C	-	0	-
CCCCCNCc1cccc(Br)c1	0	0	0
Cc1csc2nc(CNC(=O)C3CCCCC3)cn12	15.8µM	0	0
Cc1cc(NC(=O)COc2c(C)cccc2C)no1	-	0	-
Cc1ccc(NC2=C(N3CCOCC3)C(=O)c3ccccc3C2=O)cc1	?	?	0
Cc1ccc(C(C)n2cc(C(=O)NCc3cccnc3)nn2)cc1 (configuration not stated)	0	11.2µM	0
C=C(C)C(=O)Nc1nnc(-c2ccccc2C)s1	-	7.94µM	-
CN1CCN(C(=O)c2sc(=S)n(-c3ccccc3)c2N)CC1	7.94µM	3.16µM	-96.8
SMILES	HPGD block	ALDH1A1 inh	PNC assembly inh
O=C(NC12CC3CC(CC(C3)C1)C2)c1cc([N+](=O)[O-])ccc1N1CCOCC1	-	13µM	-
Cc1cc([N+](=O)[O-])nn1CC(=O)N1CCc2ccccc2C1	0	0	0
O=C(Nc1ccccc1)Nc1ccccc1C(=O)NCCCN1CCOCC1	-	0	-
O=C(COc1ccc(Br)cc1CNCCCN1CCOCC1)Nc1ccccc1	0	0	0
Cc1cc(C)n2c(SCC(=O)Nc3ccccc3)nnc2n1	0	0	0
NC(=O)c1cc(C(=O)c2ccccc2Cl)c[nH]1	-	8.9µM	-
Cn1c(=O)c2c(nc(N3CCCCCC3)n2CC(=O)c2ccccc2)n(C)c1=O	0	4.5µM	0
COc1ccc(C(=O)N2CCC[C@@]3(CCN(CC(C)C)C3)C2)cc1	0	0	-
CC(O/N=C\c1ccccc1O)C(=O)Nc1ccccc1C(=O)N1CCOCC1 (configuration not stated)	0	0	?
CS(=O)(=O)N1CCC[C@@]2(CCN(Cc3ccc(C#N)cc3)C2)C1	0	0	-
CN(C)c1ccc(C(=O)Nc2nc3c(s2)CCCC3)cc1	?	?	0
CCCCOc1ccc(C(=O)N/C(=C/c2cccc([N+](=O)[O-])c2)C(=O)O)cc1	-	11.2µM	-
CC(C)=CCC1(CC=C(C)C)C(=O)C(C(=O)c2ccccc2)=C2OC(C)(C)CCC2(CC=C(C)C)C1=O (configuration not stated)	-	0[13.5 µM]	-
COc1cc(/C=N/NC(=O)c2cc(-c3ccccc3OC(C)C)nc3ccccc23)ccc1O	0	0	0
O=C(C1CCCN(S(=O)(=O)c2cnc[nH]2)C1)N1CCN(c2ccc(Cl)cc2)CC1 (configuration not stated)	0	0	0
O=c1c2ccccc2nnn1COc1ccc(Cl)cc1Br	-	0	-
